Pf growth 48h: Primary qHTS for delayed death inhibitors of the malarial parasite plastid, 48 hour incubation | P. falciparum luciferase growth in erythrocytes, 48 h | Potency, µM (highest dose often 28.7 µM), inactives show at the highest dose activity change, negative = inhibition, hits mostly inhibitors | 5.9% of 310,000 active | AID 504832, 2011; further: potency means the concentration at half of the fitted maximal effect; on the % scale 0 is the no-effect control and ±100 the full control effect
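Here the parasites carry a stable luciferase gene and grow inside erythrocytes in Albumax-based RPMI medium with compound for one erythrocytic cycle. Activity is scored as loss of luminescent signal.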
NS1 inh: qHTS Assay for Inhibitors of Influenza NS1 Protein Function; Potency, µM (highest dose often 46.1 µM), for the others: at the highest dose activity, positive = more growth; 0.4% of 270,000 active; calls by dose curve; further: potency means the concentration at half of the fitted maximal effect; actives are rising curves; nearly all actives have a fitted effect of over 50% in size
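Recovery from NS1-induced slow growth read by OD600 in budding yeast switched to galactose assay medium (pH 6.0, -URA) at 1:100 dilution. Compound 23 nl per well; the matching strain lacking NS1 serves as control.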
CHX counter: Cycloheximide Counterscreen for Small Molecule Inhibitors of Shiga Toxin | cell reporter, cycloheximide protein synthesis inhibition counterscreen | max response, % | 12% of 300,000 active | AID 2314, 2010; in the data active means max response mostly above about 13%, no sharp cut-off; inactive means mostly below about 14%; further: read at 38.3 µM for the half of the compounds with a filed dose; 0% is about no effect
SARS PLP yeast: qHTS of Yeast-based Assay for SARS-CoV PLP; AID 485353, 2010; 0.19% of 330,000 active; S. cerevisiae expressing SARS-CoV PLpro, growth rescue; Potency, µM (doses to about 32.9 µM), for the others: at the top dose activity, positive = growth rescue, usual class: activators; calls by dose curve; further: potency means the concentration at half of the fitted maximal effect; 0% is about no effect; nearly all actives have a fitted effect of over 55% in size
Shiga toxin inh: A qHTS for Small Molecule Inhibitors of Shiga Toxin; Vero cells, Shiga toxin protein synthesis inhibition reporter; inhibition, % at 38.7 µM; 9.2% of 290,000 active; in the data active means inhibition mostly above about 28%, no sharp cut-off; inactive means mostly below about 43%; further: 0% is about no effect
Pf growth 96h: Primary qHTS for delayed death inhibitors of the malarial parasite plastid, 96 hour incubation; P. falciparum luciferase reporter growth, 96 h; Potency, µM (top dose mostly 28.7 µM), without a hit: top-dose activity change, negative = inhibition, most hits filed as inhibitors; 6.9% of 320,000 active; AID 504834, 2011; further: potency means the concentration at half of the fitted maximal effect; on the % scale 0 is the no-effect control and ±100 the full control effect
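Luminescence readout: decreased luciferase signal marks inhibited growth of reporter-expressing P. falciparum in infected red cells (2% hematocrit, 0.05% parasitemia final), exposed to compound two generations (96 h, 37 C, 5% CO2).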
* marks the source's active call; other numbers are inactive results; i = inactive; ? = inconclusive; / = not tested or not shown; [ ] = remark or other dose. Sampled rows, rich in hits. Any-hit rate of the full collection: about 21%. Unless noted, the call rests on the fitted dose curve; in most records, active means well fitted inhibition curve with a large enough effect; inconclusive means small, poorly fitted or top-dose-only effect, or another doubt; inactive means no such curve, though single readings can be large or run the other way.

SMILES	Pf growth 48h	NS1 inh	CHX counter	SARS PLP yeast	Shiga toxin inh	Pf growth 96h
CCCCC(=O)Nc1nc(C)c(-c2csc(Nc3cc(OC)ccc3OC)n2)s1	1.04µM*	10.5%	-1.4	-7.4%	4.7	?
COc1ccc(OC)c(Nc2nc(N)c([N+](=O)[O-])c(N3CCOCC3)n2)c1	?	-1.9%	1.1	0.6%	-7.6	?
Cc1ccccc1C(=O)Nc1ccccn1	23.2%	-3.8%	32.0*	/	56.9*	6.5%
Cc1nc2cc(NC(=O)NCc3ccco3)ccc2o1	40.7%	-1.5%	17.2*	-2.2%	48.6*	/
Clc1ccc(-c2nc3nc4ccccc4nc3n2Cc2ccco2)cc1	-1.4%	-10.4%	52.2*	-10.8%	82.3*	?
CCOc1ccc(-c2noc(-c3cccnc3)n2)cc1OCC	?	-1.2%	1.0	-0.5%	11.5	-63.4%
O=C(CNC(=O)c1cccc(Cl)c1)NCC(c1cccs1)N1CCOCC1 (stereo not given)	-0.1%	/	/	1.2%	/	8.3%
Cc1ccccc1NC(=O)C1CCN(C(=O)N2CCOc3ccccc32)CC1	5.1%	-0.7%	-1.3	0.1%	-7.9	-12.8%
Oc1c(N=NC(=S)Nc2ccccc2F)c2ccccc2n1Cc1ccc(Cl)cc1	2.33µM*	/	-2.0	1.5%	1.1	71.3%
COc1ccccc1NC(=O)Nc1ccc(CC#N)cc1	94.5%	-7.2%	25.3*	-1.9%	43.4*	81.7%
CCOC(=O)c1ccc(NC(=O)CC2SCCNC2=O)cc1 (stereo not given)	128.4%	-1.2%	38.3*	-3.9%	96.4*	115.3%
Nc1nnnn1/N=C/c1ccc(Br)cc1	32.9%	6.7%	9.9	-3.3%	26.2	67.3%
COc1ccccc1COCC(O)CN1CCCCC1CO (stereo not given)	-13.7%[0.00184 µM]	-3.8%	0.7	2.3%	-0.8	?
COc1cccc(-c2csc(N3CCN(C(=S)Nc4ccccc4)CC3)n2)c1	?	22.4%	0.7	0.9%	-4.4	?
O=NNc1nc2ccccc2n1Cc1ccccc1	?	1.1%	-4.1	2.9%	11.2	13.1µM*
COc1ccccc1OCCNC(=O)CNC(=O)c1ccc(C(C)(C)C)cc1	?	/	/	-18.0%	/	?
Cc1cc(NC(=O)CCC(=O)N(Cc2ccccc2)C2(C(=O)NC3CCCCC3)CCCC2)no1	9.28µM*	0.7%	7.1	1.2%	-10.1	?
COCCN(CC(=O)Nc1cccc(C)c1C)C(=O)c1ccc2ccccc2n1	66.7%	/	/	-19.3%	/	26.3%
Cc1nn(CC(=O)N(C)C2CCS(=O)(=O)C2)c(C)c1S(=O)(=O)N(C)C (stereo not given)	?	/	/	-4.8%	/	?
C=CCN1C(=O)NC(=O)/C(=C/c2cccn2C)C1=O	10.1%	12.9%	-2.9	-1.6%	-21.7	0.0%
O=C(COC(=O)c1cccs1)NCc1ccccc1	/	-18.5%	25.2*	-9.6%	38.0	?
O=c1c2ccccc2c(-c2ccccc2)nn1-c1cc(Cl)ccc1[N+](=O)[O-]	8.28µM*	15.7%	-2.3	1.5%	-48.1	?
COC(=O)CC1C(=O)NCCN1C(=O)c1ccccc1 (stereo not given)	-11.7%	1.3%	-3.3	-4.2%	-12.2	/
Cc1cc(C)nc(SCC(=O)Nc2nc(-c3ccccc3)c(-c3ccccc3)o2)n1	20.8%	17.9%	-0.6	-3.2%	-1.3	?
O=C(COC(=O)c1ccccc1)Nc1ccc(Cl)cn1	37.6%	/	15.3	-1.7%	65.6	58.6%
SMILES	Pf growth 48h	NS1 inh	CHX counter	SARS PLP yeast	Shiga toxin inh	Pf growth 96h
O=C(COC(=O)c1ccc([N+](=O)[O-])o1)Nc1cccc(S(=O)(=O)N2CCOCC2)c1	-3.8%	5.8%	7.0	2.4%	7.4	?
CC(C)(C)NC(=S)N/N=C\c1ccc(-c2ccc([N+](=O)[O-])cc2)o1	?	6.2%	37.4*	-0.9%	73.0*	3.7µM*
COc1ccc(CN(C(=O)c2cc3ccccc3oc2=O)C2CCCC2)cc1	-16.9%	-9.6%	-1.2	-19.8%	11.6	3.7%
O=c1[nH][nH]c(C(F)(F)F)c1/C=N/N1CCOCC1	23.0%	/	-5.0	-0.3%	-17.7	40.5%
CCN1CCCC1CNS(=O)(=O)c1ccc(Cl)c(C(F)(F)F)c1 (stereo not given)	-7.0%	/	-1.2	-1.1%	-30.3	2.0%
CC(=O)c1cccc(NS(=O)(=O)c2ccc(N/C=C\C(=O)c3ccc(F)cc3)cc2)c1	?	5.4%	36.7*	?	122.3*	?
Cc1cc(C)cc(NC(=O)C(OC(=O)c2cc[n+]([O-])cc2)c2ccccc2)c1 (stereo not given)	-2.8%	/	/	0.3%	/	0.5%
Cc1cc2c(cc1C)CSC(c1ccccc1O)SC2	-20.9%	-5.2%	6.2	-8.6%	37.6	/
CCOc1ncccc1C(=O)OCC(=O)Nc1ccc2c(c1)OCCO2	-1.9%	/	/	-4.4%	/	-32.8%
COC(=O)c1ccc(Cn2cc([N+](=O)[O-])cn2)cc1	19.6%	0.8%	-1.7	0.3%	52.4	-3.4%
O=C(c1ccc(C(F)(F)F)cc1)N1CCC(=O)N([C@H](COCc2ccc(C(F)(F)F)cc2)Cc2ccccc2)CC1	/	/	1.1	/	i	/
COc1ccc(/C(C)=N\Nc2nc(-c3ccc(Cl)cc3)cc(C(F)(F)F)n2)cc1OC	10.4µM*	13.8%	5.2	-17.8%	-10.6	?
Cc1cc(O)c(/C=N/Nc2ccccc2Cl)c(=O)o1	?	-26.5%	22.1*	-4.1%	24.5	12.1%
CCOc1ccc(-c2csc(NC(=O)CSC3=NC(=O)CN3C(C)=O)n2)c2ccccc12	?	?	-5.9	4.1%	-9.9	10.4µM*
CCN(C(=S)NC(=O)CCc1ccccc1)c1ccccc1	8.2%	3.2%	1.3	-3.1%	-47.0	-14.2%
Cc1ccc(CNC(=O)C2CCCN2C(=O)Nc2ccccc2)cc1 (stereo not given)	17.3%	-4.5%	-3.5	-0.1%	-3.2	214.3%
O=C(NCc1ccc2c(c1)OCO2)c1cccs1	22.4%	-8.7%	-5.4	2.3%	-5.2	53.6%
CCc1ccc(/C(C)=N/NC(=O)c2c[nH]c3ccccc23)s1	?	7.1%	17.9*	-6.4%	19.2	17.7%
CCOC(=O)[C@@H]1[C@H]2COc3ccc(Br)cc3[C@@H]2N2C(=O)N(c3ccc(Cl)cc3)C(=O)[C@@]12C	/	/	/	3.6%	/	/
O=C(Nc1nc2ccccc2s1)c1cc2c(s1)-c1ccccc1OC2	/	5.2%	-1.4	1.7%	30.2	?
Fc1ccccc1N1CCN(C(c2ccccn2)c2nnnn2C2CCCCC2)CC1 (stereo not given)	10.4µM*	-57.3%	4.8	-5.5%	-8.1	-5.8%
COC(=O)c1ccc(NC(=O)COc2ccc3c(c2)OCO3)cc1	?	3.7%	20.2*	-2.8%	-7.1	?
Cc1ccc2nc(/N=C(\N)NC(=O)N3c4ccccc4Sc4ccccc43)nc(C)c2c1	-17.6%	-7.6%	-2.7	-14.9%	-8.1	353.8%
O=C(NCCS(=O)(=O)N1CCN(c2ccccc2F)CC1)c1cccs1	?	/	/	-1.1%	/	2.1%
O=C(NCCNc1ccccc1[N+](=O)[O-])c1cc(F)c(F)cc1Cl	35.7%	0.9%	50.0*	-0.2%	153.9*	30.1%
